Results filed as inconclusive are left out. Calls of active or inactive are those of the source. Unless noted, calls come from the whole dose curve; as a rule, active = well fitted curve in the direction sought with a large enough effect in the repeat runs; inconclusive = weak or mixed curves; inactive = no such curve, though single readings can be large; an effect the other way counts as inactive or inconclusive.
Experiments:
[1] = qHTS assay to identify small molecule agonists of the hypoxia (HIF-1) signaling pathway - cell viability counter screen (AID 1224844; calls by dose curve; note: nearly all actives have a fitted effect of over 50% in size; note: potency is the fitted concentration of half-maximal effect)
Procedure, shortened: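 Multiplexed with the HRE beta-lactamase assay, this viability read used CellTiter-Glo luminescence (30 min, RT) on HRE-bla ME-180 cells treated 17 hrs with compounds in 0.5% dialyzed FBS medium.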

[2] = qHTS assay to identify small molecule agonists of H2AX (AID 1224845; active = well fitted activation curve with a large enough effect in the signal ratio in the repeat runs, not every such curve was filed as active; the % refers to the signal ratio)
Procedure, shortened: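 Wild-type CHO-K1 cells, plated overnight, exposed 3hr at 37C to 15 concentrations (0.76% DMSO final). Lysed, then HTRF anti-pH2AX (S139) cryptate and anti-H2AX-d2 antibodies, 24 hr room temperature; 665/620 nm emission read.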

[3] = qHTS assay to identify small molecule agonists of the hypoxia (HIF-1) signaling pathway (AID 1224846; active = well fitted activation curve with a large enough effect in the signal ratio in the repeat runs, not every such curve was filed as active; the % refers to the signal ratio)
Procedure, shortened: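 Hypoxia-pathway activation was scored as increased beta-lactamase from an HRE-controlled reporter in ME-180 cells; plated at 2,000 cells per well with 0.5% dialyzed FBS, they were exposed 17 hrs to compounds and then given CCF4-AM.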

[4] = qHTS assay to identify small molecule agonists of H2AX - cell viability counter screen (AID 1224847; calls by dose curve; note: top concentration of the series differs between compounds; nearly all actives have a fitted effect of over 30% in size)
Procedure, shortened: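 Quantitative HTS viability measurement: CHO-K1 wild-type cells in serum (10% FBS) medium, short 3 hr drug exposure at 37C with 0.76% DMSO, CellTiter-Glo luminescent detection.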

[5] = qHTS assay to identify small molecule antagonists of the estrogen related receptor (ERR) signaling pathway from Tox21 library (AID 1224848); note: nearly all actives have a fitted effect of over 50% in size; note: potency is the fitted concentration of half-maximal effect
Procedure, shortened: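 ERR reporter cell line (from NTP) seeded 2,000 cells/well, rested 6 h at 37 C/5% CO2, then pin-dosed with compounds in DMSO. After 18 h at 37 C, ONE-Glo added; luminescence read after 30 min at room temperature.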

[6] = qHTS assay to identify small molecule agonists of the estrogen related receptor (ERR) signaling pathway from Tox21 library (AID 1224849; calls by dose curve; note: nearly all actives have a fitted effect of over 15% in size); conditions: ERR reporter cell line, ONE-Glo luciferase, 18 h; at 92.4 µM (top of the series) unless noted
Procedure, shortened: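 Six hours post-seeding at 37 C/5% CO2, ERR cells receive DMSO-solubilised compounds; after 18 h at 37 C, ONE-Glo reagent is applied and luminescence recorded.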

[7] = qHTS RealTime-Glo MT Cell Viability Assay in HepG2 cells - 24 hour (AID 1224867); note: nearly all actives have a fitted effect of over 50% in size
Procedure, shortened: (§1)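 Tox21 10K library screened in qHTS format on HepG2 cells carrying RealTime-Glo reagents. Compounds were added after a 5 h preincubation, and the luminescent signal from continuous culture was measured repeatedly during 40 h treatment.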

[8] = qHTS RealTime-Glo MT Cell Viability Assay in HepG2 cells - 40 hour (AID 1224870); note: nearly all actives have a fitted effect of over 50% in size; note: potency is the fitted concentration of half-maximal effect
Procedure, shortened: (§2)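 HepG2 cells (600/well) mixed with RealTime-Glo MT reagent, settled 5 h at 37 C/5% CO2 before compound addition. Nonlytic NanoLuc luminescence from viable-cell prosubstrate reduction read repeatedly during 40 h treatment at 37 C.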

[9] = A CellTox Green Cytotoxicity Assay to monitor cytotoxicity in HEK293 cells - 40 hour (AID 1224871); note: nearly all actives have a fitted effect of over 45% in size; note: potency is the fitted concentration of half-maximal effect
Procedure, shortened: (§3)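 Seeding of HEK293 cells together with cytotoxicity dye preceded a 5 h incubation at 37 C/5% CO2. Test compounds in DMSO were then added and fluorescence monitored across 40 h.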

[10] = qHTS RealTime-Glo MT Cell Viability Assay in HepG2 cells - 8 hour (AID 1224873); note: nearly all actives have a fitted effect of over 55% in size
Procedure, shortened: as §2

[11] = A CellTox Green Cytotoxicity Assay to monitor cytotoxicity in HEK293 cells - 24 hour (AID 1224875); note: nearly all actives have a fitted effect of over 45% in size
Procedure, shortened: as §3

[12] = A CellTox Green Cytotoxicity Assay to monitor cytotoxicity in HepG2 cells - 16 hour (AID 1224876); note: nearly all actives have a fitted effect of over 45% in size
Procedure, shortened: (§4)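 Nonlytic assay: viable cells exclude the dye, so fluorescence scales with cell death. HepG2 at 600 cells/well, compounds added after 5 h, signal read across 40 h.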

[13] = qHTS RealTime-Glo MT Cell Viability Assay in HepG2 cells - 32 hour (AID 1224877); note: nearly all actives have a fitted effect of over 55% in size; note: potency is the fitted concentration of half-maximal effect
Procedure, shortened: as §1

[14] = A CellTox Green Cytotoxicity Assay to monitor cytotoxicity in HepG2 cells - 40 hour (AID 1224879); note: nearly all actives have a fitted effect of over 40% in size
Procedure, shortened: as §4

[15] = qHTS RealTime-Glo MT Cell Viability Assay in HEK293 cells - 0 hour (AID 1224880); note: top concentration of the series differs between compounds; nearly all actives have a fitted effect of over 45% in size
Procedure, shortened: (§5)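 Tox21 screen in HEK293 using RealTime-Glo MT chemistry, with cells and reagent co-dispensed. Luminescence proportional to viable cell number was captured at intervals during 40 h compound exposure at 37 C.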

[16] = A CellTox Green Cytotoxicity Assay to monitor cytotoxicity in HEK293 cells - 0 hour (AID 1224869); note: nearly all actives have a fitted effect of over 50% in size
Procedure, shortened: as §3

[17] = qHTS RealTime-Glo MT Cell Viability Assay in HEK293 cells - 16 hour (AID 1224872); note: nearly all actives have a fitted effect of over 50% in size; note: potency is the fitted concentration of half-maximal effect
Procedure, shortened: (§6)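 Luminescence generated by NanoLuc from substrate produced by living HEK293 cells served as the viability signal. Each value reflects the reading at its stated time point during continuous 40 h compound exposure at 37 C.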

[18] = qHTS RealTime-Glo MT Cell Viability Assay in HEK293 cells - 40 hour (AID 1224874); conditions: RealTime-Glo luminescence; max response: stronger effect = lower value; note: nearly all actives have a fitted effect of over 50% in size; note: potency is the fitted concentration of half-maximal effect
Procedure, shortened: as §5

[19] = A CellTox Green Cytotoxicity Assay to monitor cytotoxicity in HepG2 cells - 24 hour (AID 1224878); note: nearly all actives have a fitted effect of over 45% in size
Procedure, shortened: as §4

[20] = qHTS RealTime-Glo MT Cell Viability Assay in HEK293 cells - 32 hour (AID 1224868); note: nearly all actives have a fitted effect of over 50% in size; note: potency is the fitted concentration of half-maximal effect
Procedure, shortened: as §6
% is set by controls: 0 for no effect and ±100 for the full control effect.

CC(C)(O)c1ccc(CNC(=O)c2cccnc2Oc2ccc(F)cc2)cc1
active: Potency [5] 30.6 µM
inactive: Potency [1] | Potency [2] | Potency [3] | Potency [4] | activity change, positive = activation [6] -45% | Potency [7] | Potency [8] | Potency [9] | Potency [10] | Potency [11] | Potency [12] | Potency [13] | Potency [14] | Potency [15]

C[Si](C)(CCCN)O[Si](C)(C)CCCN
inactive: Potency [1] | Potency [2] | Potency [3] | Potency [4] | Potency [5] | activity change, positive = activation [6] -0.594% | Potency [7] | Potency [16] | Potency [8] | Potency [9] | Potency [17] | Potency [10] | max response [18] -16% | Potency [11] | Potency [12] | Potency [13] | Potency [19] | Potency [14] | Potency [15]

COC(C)(C)CCO
inactive: Potency [1] | Potency [2] | Potency [3] | Potency [4] | Potency [5] | activity change, positive = activation [6] 3.52% | Potency [7] | Potency [20] | Potency [16] | Potency [8] | Potency [9] | Potency [17] | Potency [10] | max response [18] 1.17% | Potency [11] | Potency [12] | Potency [13] | Potency [19] | Potency [14] | Potency [15]

C1CCCNCCC1
inactive: Potency [1] | Potency [2] | Potency [3] | Potency [4] | Potency [5] | activity change, positive = activation [6] -2.25% | Potency [7] | Potency [20] | Potency [16] | Potency [8] | Potency [17] | Potency [10] | max response [18] -5.84% | Potency [11] | Potency [12] | Potency [13] | Potency [19] | Potency [14] | Potency [15]

Nc1ccc([N+](=O)[O-])c(C(F)(F)F)c1
inactive: Potency [1] | Potency [2] | Potency [3] | Potency [4] | Potency [5] | activity change, positive = activation [6] -17.3% [at 42.5 µM] | Potency [7] | Potency [16] | Potency [8] | Potency [9] | Potency [17] | Potency [10] | max response [18] -6.2% | Potency [11] | Potency [12] | Potency [13] | Potency [19] | Potency [14] | Potency [15]

CCOC(=O)C(O)c1ccccc1 (configuration not stated)
inactive: Potency [1] | Potency [2] | Potency [3] | Potency [4] | Potency [5] | activity change, positive = activation [6] 3.78% [at 42.5 µM] | Potency [20] | Potency [8] | Potency [9] | Potency [17] | Potency [10] | max response [18] 4.49% | Potency [11] | Potency [12] | Potency [19] | Potency [14] | Potency [15]

CCCCC/C=C\C/C=C\CCCCCCCC(=O)NC(C)c1ccccc1 (configuration not stated)
inactive: Potency [1] | Potency [2] | Potency [3] | Potency [4] | activity change, positive = activation [6] -35.5% [at 42.5 µM] | Potency [7] | Potency [20] | Potency [16] | Potency [8] | Potency [9] | Potency [17] | Potency [10] | max response [18] -16.2% | Potency [11] | Potency [13] | Potency [14] | Potency [15]
active: Potency [5] 18.8 µM

NCCCN1CCOCC1
inactive: Potency [1] | Potency [2] | Potency [3] | Potency [4] | Potency [5] | activity change, positive = activation [6] 6.49% | Potency [7] | Potency [20] | Potency [16] | Potency [8] | Potency [9] | Potency [17] | Potency [10] | max response [18] -9.34% | Potency [11] | Potency [13] | Potency [19] | Potency [14] | Potency [15]

C[C@@H]1C[C@H]2O[C@@]3(O[C@@H]2C(C)(C)O)[C@H](O)[C@@]2(C)[C@@H]4CC[C@H]5C(C)(C)[C@@H](O[C@@H]6OC[C@@H](O)[C@H](O)[C@H]6O)CC[C@@]56C[C@@]46CC[C@]2(C)[C@@H]13
inactive: Potency [1] | Potency [2] | Potency [3] | Potency [4] | Potency [5] | activity change, positive = activation [6] -12.2% [at 42.5 µM] | Potency [7] | Potency [20] | Potency [16] | Potency [8] | Potency [9] | Potency [17] | Potency [10] | max response [18] -15.4% | Potency [11] | Potency [12] | Potency [13] | Potency [19] | Potency [14]

CC[N+](C)(CC)CCOC(=O)C(O)(c1ccccc1)C1CCCCC1 (configuration not stated)
inactive: Potency [1] | Potency [2] | Potency [3] | Potency [4] | Potency [5] | activity change, positive = activation [6] -2.02% [at 42.5 µM] | Potency [7] | Potency [20] | Potency [8] | Potency [9] | Potency [17] | Potency [10] | max response [18] 6.78% | Potency [11] | Potency [12] | Potency [13] | Potency [19] | Potency [14] | Potency [15]

CCN(CC)CCNc1ccc(CNC=O)c2sc3ccc(OC)cc3c(=O)c12
inactive: Potency [2] | Potency [3] | Potency [4] | activity change, positive = activation [6] -41.1% | Potency [16] | Potency [11] | Potency [12] | Potency [19] | Potency [15]
active: Potency [1] 24.5 µM | Potency [5] 2.73 µM | Potency [20] 17.4 µM | Potency [8] 17.4 µM | Potency [9] 19.5 µM | Potency [17] 27.5 µM | Potency [18] 8.71 µM | Potency [13] 19.5 µM

Nc1cccc([N+](=O)[O-])c1
inactive: Potency [1] | Potency [2] | Potency [3] | Potency [4] | Potency [5] | activity change, positive = activation [6] -5.85% | Potency [7] | Potency [20] | Potency [16] | Potency [8] | Potency [17] | Potency [10] | max response [18] 1.66% | Potency [11] | Potency [13] | Potency [14] | Potency [15]

CCC(Cl)CCC(Cl)C(Cl)CC(Cl)C(Cl)C(Cl)CCl (configuration not stated)
inactive: Potency [1] | Potency [2] | Potency [3] | Potency [4] | Potency [5] | activity change, positive = activation [6] 0.0481% | Potency [7] | Potency [20] | Potency [16] | Potency [8] | Potency [9] | Potency [17] | max response [18] 0.988% | Potency [11] | Potency [12] | Potency [13] | Potency [19] | Potency [14] | Potency [15]
